Consider 25 compounds from PubChem BioAssay AID504558 (Broad Institute, 2011).

Out of some 350,000 compounds screened, about 2,400 (0.69%) were called active. This is one part of a sample in which actives are shown more often than they occur. Rule as the data show it: active = inhibition above about 41%; inconclusive = no clear call, values can overlap the other calls; inactive = below that.

The nature of this assay: EBV LMP1-driven NF-kappaB luciferase reporter inhibitors, primary screen, cell-based, luminescence, single point (AID 504558).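 Also: 0% = neutral control wells and 100% = reference inhibitor control.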 The note with it: LMP1-induced NF-kappaB luciferase reporter cells, at 12.5 µM, stronger effect = higher value. (In general: A reporter such as luciferase makes a cellular process visible.)
As to `NCCc1c[nH]c2ccc(O)cc12`, the inhibition (as a rule, the drop in the measured response relative to a control, in per cent) was 0.174% (inactive).
`CCCC[N+]1(C)C2CC(OC(=O)C(CO)c3ccccc3)CC1C1OC12` (stereo not given): the inhibition was -0.864% (inactive).
As to `O=C(NCC1=C(c2ccc3ccccc3c2)C[C@@H]2CC[C@H]1N2Cc1ccco1)c1cccs1`, the inhibition was 1.8% (inactive).
Turning to `Cc1ccc(-c2nn(CCC#N)cc2C(=O)O)cc1C`, the inhibition was -6.4% (inactive).
The figure for `CC(C)c1c(CN(C)C(C)Cc2ccccc2)n(C)n(-c2ccccc2)c1=O` (stereo not given) is 46.3% (active).
In the case of `CCOc1ccc(-c2cc(C)[n+](CCN(CC)CC)c(-c3ccc(OCC)cc3)c2)cc1`, the inhibition is 34.1% (inactive).
The figure for `CCC/C(=N\O)c1c[nH]c2ccccc12` is -1.7% (inactive); for `C[C@]12CC[C@H](O)C[C@H]1CC[C@@H]1C2CC[C@]2(C)[C@@H](C3=CC(=O)OC3)[C@@H](O)C[C@]12O` (stereo not given in full) it is 37% (inactive).
The figure for `CN(C)C(=O)Oc1ccc(NC(=O)N2CCOCC2)cc1` is 3.17% (inactive); for `CCC(=O)OC(Cc1ccccc1)(c1ccccc1)C(C)CN(C)C` (stereo not given) it is 0.604% (inactive).
The figure for `CCN1C(=O)C(=Cc2c(C)n(CC(=O)NCC3CCCO3)c3ccccc23)C(=O)N(CC)C1=S` (stereo not given) is 0.11% (inactive); for `CN(C)CCN(CC1CCCN(Cc2ccccc2F)C1)C(=O)Cc1ccc(F)c(F)c1` (stereo not given) it is -8.27% (inactive); for `CCC(C)(O)C(=O)OC1C(=O)OC2CC3C(C)=CC(=O)C(O)C3(C)C3C4(O)OCC23C1C(C)C4O` (stereo not given) it is 93.7% (active).
As for `COC1C(O)C(C)OC(OC2CCC3(C=O)C(CCC4C3CCC3(C)C(C5=CC(=O)OC5)CCC43O)C2)C1O` (stereo not given), the inhibition is 89.7% (active).
The figure for `CCOC(=O)CC(SP1(=S)OCC2(CCCCO2)C(C2CCCCO2)O1)C(=O)OCC` (stereo not given) is -9.32% (inactive).
The figure for `CC(=O)OC1C2(CC3N4C(=O)C5(CO)SSC4(CC31O)C(=O)N5C)OC(C)C(C)(C)C2=O` (stereo not given) is 86.8% (active); for `CC=C(C)C(=O)OC1CCN2CC=C(COC(=O)C(O)(C(C)OC)C(C)(C)O)C12` (stereo not given) it is -5.68% (inactive); for `CN1CCN(c2cc(N3CCNCC3)ccc2[N+](=O)[O-])CC1` it is -3.51% (inactive).
As for `COc1cccc(-c2nc3ccc(N4CCN(C)CC4)cc3[nH]2)c1`, the inhibition is 55.9% (active).
The figure for `c1cc2c(cc1[C@H]1OC[C@H]3[C@@H]1CO[C@@H]3c1ccc3c(c1)OCO3)OCO2` is -19.4% (inactive).
The figure for `Clc1cccc(Cl)c1Cl` is -0.913% (inactive); for `O=C1C2(Cl)C3(Cl)C4(Cl)C(Cl)(Cl)C5(Cl)C3(Cl)C1(Cl)C5(Cl)C24Cl` (stereo not given) it is 6.24% (inactive).
Consider `COc1ccc2c(c1)[C@]13CCCCC1C(C2)N(C)CC3` (stereo not given in full), for which the inhibition is -1.94% (inactive).
The figure for `CN1CCN(Cc2ccc(OC(F)(F)F)cc2)CC1` is -6.99% (inactive); for `O=C(c1ccccc1)C(O)(CN1CCCCC1)c1ccccc1` (stereo not given) it is 10.5% (inactive).
